Sampled rows, rich in hits. Any-hit rate of the full collection: about 14%.
Cycloheximide cs: counter-screen hit for Shiga toxin inhibitors, cycloheximide. cell reporter, cycloheximide protein synthesis inhibition counterscreen. max response, %. 12% of 300,000 active; in the data active = max response mostly above about 13%, no sharp cut-off; inactive = mostly below about 14%; note: read at 38.3 µM for the half of the compounds with a filed dose
Giardia FBPA inh: blocks Giardia fructose-bisphosphate aldolase activity; 0.71% of 290,000 active; AID 2451; purified Giardia FBPA; Potency, µM (top dose mostly 59.6 µM), usual class: inhibitors; A8B2U2; note: nearly all actives have a fitted effect of over 55% in size
Target sequence (A8B2U2 whole entry, looked up): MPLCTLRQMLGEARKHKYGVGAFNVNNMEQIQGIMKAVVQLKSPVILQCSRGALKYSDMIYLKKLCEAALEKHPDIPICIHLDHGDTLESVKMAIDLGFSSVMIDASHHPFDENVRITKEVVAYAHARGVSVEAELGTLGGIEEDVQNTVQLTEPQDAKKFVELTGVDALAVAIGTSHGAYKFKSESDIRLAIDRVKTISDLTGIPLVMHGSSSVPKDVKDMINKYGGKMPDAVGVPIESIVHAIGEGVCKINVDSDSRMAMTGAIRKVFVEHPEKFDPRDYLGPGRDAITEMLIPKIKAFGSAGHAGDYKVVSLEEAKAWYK
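40 nM FBPA preincubated 10 min at RT with compound (up to 57.5 uM final), then substrate plus GAPDH/TPI/NAD/arsenate coupling and diaphorase/resazurin added. Fluorescence read after 20 min at RT, 525/598 nm.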
NS1 function inh: inhibitors of influenza NS1 protein function. Potency, µM (series often up to 46.1 µM). 0.4% of 270,000 active; calls by dose curve; note: actives are rising curves; nearly all actives have a fitted effect of over 50% in size
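Growth recovery, yeast-based: influenza A NS1 expressed in S. cerevisiae causes slow growth, and suppressors are detected by OD600. The parent strain without NS1 is used as positive control.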
Shiga toxin inh: inhibitors of Shiga toxin in Vero cells; Vero cells, Shiga toxin protein synthesis inhibition reporter; inhibition, % at 38.7 µM; 9.2% of 290,000 active; in the data active = inhibition mostly above about 28%, no sharp cut-off; inactive = mostly below about 43%
LmPK inh: LmPK (Leishmania mexicana) enzyme inhibition | Q27686 | purified LmPK, Kinase-Glo ATP luminescence, 1 h | Potency, µM (highest dose often 57.5 µM), hits mostly inhibitors | 0.37% of 290,000 active
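Purified LmPK (0.1 nM) with 0.5 mM PEP and 0.1 mM ADP in imidazole buffer pH 7.2 with MgCl2/KCl, 1 h at room temperature. ATP formed was read by luciferase luminescence and normalized to no-enzyme and uninhibited controls.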
Of the large screens only hits and unclear results are named; the others gave an inactive call. Unless noted, calls come from the whole dose curve; as a rule, active = well fitted curve in the direction sought with a large enough effect; inconclusive = small, poorly fitted or top-dose-only effect, or another doubt; inactive = no such curve, though single readings can be large; an effect the other way counts as inactive or inconclusive.

CN(Cc1ccccc1)C(=O)CCCn1c(=O)c2cccn2c2cccnc21	none (no result: Giardia FBPA inh)
COc1ccccc1-c1nnc(SCC(=O)OC(C)C)o1	Shiga toxin inh 35.1
O=C(NNC1CC(=O)N(c2cccc(Cl)c2)C1=O)c1cccs1 (stereo unspecified)	Shiga toxin inh 39
COc1cccc(-c2ccc(NC(=O)C3CCCN(Cc4cnn(C(C)C)c4)C3)cc2)c1 (stereo unspecified)	none
COC(=O)C1=C(C(=O)OC)[C@@H]2Nc3ccccc3[C@@]23C[C@@H](C(=O)OC)N(S(=O)(=O)c2ccc(C)cc2)C3=N1	none (no result: Cycloheximide cs, NS1 function inh, Shiga toxin inh)
CC(=C/C(=O)O)/C=C/c1ccc(Cl)o1	Cycloheximide cs 50.3, Shiga toxin inh 78.1
CC1(C)Cc2ccccc2C(Nn2cnnc2)=N1	none
COc1ccc(S(=O)(=O)Nc2cccc3cccnc23)c([N+](=O)[O-])c1	none (no result: Giardia FBPA inh, NS1 function inh, LmPK inh)
O=C(NCCc1ccccc1)Nc1ccc(Cl)cc1	Cycloheximide cs 45.8, Shiga toxin inh 46.0
COC(=O)c1cccc(NC(=O)C2COc3ccccc3O2)c1C (stereo unspecified)	none
O=C(O)c1ccc(NC(=S)NC(=O)c2ccc3ccccc3c2)cc1	none
CC(/C=N/NC(=O)c1cccc(F)c1)=C\c1ccccc1	Cycloheximide cs 51.0, Shiga toxin inh 103.5
O=C(CCc1ccccc1)NNC(=O)COc1ccccc1Cl	none
COC(=O)c1sc(NC(=O)c2cc3c(s2)CCCC3)nc1C	Cycloheximide cs 34, Shiga toxin inh 26
CC(C)(C)OC(=O)N1C2C=CC1C1=COCCN1C2=O (stereo unspecified)	none (no result: NS1 function inh, LmPK inh)
N#Cc1c(F)cccc1N1CCOCC1	none
Cc1ccc2nc3ccc(N4CCN(C)CC4)nn3c(=O)c2c1	Cycloheximide cs 32, Shiga toxin inh 57
COc1cccc(-c2noc(-c3ccc(Br)o3)n2)c1	Cycloheximide cs 32, Shiga toxin inh 109
Cc1cccc(/C=N/NC(=O)c2ccc(F)cc2)n1	Cycloheximide cs 20.0, Shiga toxin inh 39.8
COc1ccc(NC(=O)C2(S(=O)(=O)c3ccc(C)cc3)CC2)cc1	none
Cc1cccc(-n2nnc(C(=O)Nc3ccc(F)cc3)c2N)c1	Cycloheximide cs 51, Shiga toxin inh 79
O=C(NC(NC(=S)Nc1ccc(F)c([N+](=O)[O-])c1)C(Cl)(Cl)Cl)C(c1ccccc1)c1ccccc1 (stereo unspecified)	none (no result: NS1 function inh, LmPK inh)
O=C(O)Cn1nc(-c2ccccc2)c2ccccc21	none (no result: Cycloheximide cs, Giardia FBPA inh, Shiga toxin inh, LmPK inh)
COc1ccc(NC(=O)CSCC(=O)N=c2sccn2C)cc1	none (no result: Giardia FBPA inh)
CC(C)(C)c1ccc(-c2noc(CCC(=O)NCC3CCCO3)n2)cc1 (stereo unspecified)	Cycloheximide cs 43
O=C(Nc1ccccc1)Nc1ccc(Cl)c([N+](=O)[O-])c1	Cycloheximide cs 37, Shiga toxin inh 81
NC(=O)c1ccc[n+](Cc2ccc(-c3ccccc3)cc2)c1	none
Cc1cccc(NC(=O)c2cccc(NC(=O)c3ccccc3)c2)n1	none
O=C(CSc1nnc(-c2ccc3c(c2)OCCO3)o1)N1CCCC1	Cycloheximide cs 44
Cc1cc(=O)n2nc(N3CCCC(C(=O)NC4CCCCC4C)C3)sc2n1 (stereo unspecified)	none
O=C(c1csnn1)N1CCC[C@@]2(CCN(C(c3ccccc3)c3ccccc3)C2)C1	none (no result: Cycloheximide cs, NS1 function inh, Shiga toxin inh, LmPK inh)
Cn1c(CNC(=O)c2ccccc2F)cc2ccccc21	Cycloheximide cs 16
CN1CCN(C(=O)c2cc(Br)cn2C)CC1	none
Cc1nnc(N/N=C/c2ccco2)n1N	Giardia FBPA inh 20µM (no result: NS1 function inh)
Cc1ccsc1/C=N/NC(=O)CN1CCN(Cc2ccccc2)CC1	none
Cc1ccc(NC(=S)NNC(=O)c2ccccc2O)c(C)c1	Cycloheximide cs 33.4, Giardia FBPA inh inconclusive, Shiga toxin inh 96.5
CC1(C)Cc2nc3sc(C(=O)O)c(N)c3cc2CS1	none (no result: NS1 function inh)
O=C(NCc1ccco1)c1ccc2c(c1)OCCO2	Cycloheximide cs 24, Shiga toxin inh 26
Cc1cccc(C(=O)N2CCCC(N3CCN(c4cccc(Cl)c4)CC3)C2)n1 (stereo unspecified)	Cycloheximide cs 21 (no result: Giardia FBPA inh)
Cc1ccc2nc(-c3ccc(S(=O)(=O)N4CCOCC4)cc3)cn2c1	Cycloheximide cs 24
CCOC(=O)c1sc(NC(=O)Nc2ccccc2Cl)cc1C	Cycloheximide cs 69.0, Shiga toxin inh 112.8
Cc1nc2cc(NC(=O)Nc3ccc(Br)cc3)ccc2o1	Cycloheximide cs 47, Shiga toxin inh 99
Cn1cccc1CC(=O)N/N=C\c1cccs1	none
CC(=O)c1cccc(NC(=O)CCn2c(=O)oc3ccccc32)c1	none
Cc1ccc(C(=O)Nc2nc(=O)n(C(=O)C3CC3)s2)cc1	Cycloheximide cs 16
CN(Cc1ccc(N(C)C)cc1)C(=O)c1cc2ccccc2o1	Cycloheximide cs 28.0, Shiga toxin inh 68.1
O=c1cc(-c2cccc(F)c2)[nH]c2cc(Cl)ccc12	none (no result: NS1 function inh, LmPK inh)
Cc1cnccc1NC(=O)c1cccs1	none
C/C(=N/Nc1ccc(C(=O)O)cc1)c1ccc(O)c(O)c1O	Cycloheximide cs 51, Giardia FBPA inh 7.1µM, Shiga toxin inh 84
CCCC(=O)C1=C(O)C(C(=O)OC)C(C)(C)CC1=NCCc1ccccc1 (stereo unspecified)	none
COc1cc(Cl)c(C)cc1NC(=O)Cc1ccc(OC)c(OC)c1	none
Cc1ccc(CSCC(=O)N2CCOCC2)cc1	Cycloheximide cs 20
Fc1cccc2sc(N3CCOCC3)nc12	Cycloheximide cs 15.2, Shiga toxin inh 51.8
COC(=O)Cn1ncc2c(C)n(Cc3ccccc3)c(C)c2c1=O	Cycloheximide cs 38.6, Shiga toxin inh 74.2
CCC(C)c1ccc(NC(=O)N2CCOCC2)cc1 (stereo unspecified)	Cycloheximide cs 41, Shiga toxin inh 68
CCc1ccc(-c2cc(C(=O)N/N=C/c3ccco3)[nH]n2)cc1	none (no result: NS1 function inh)
NC(=O)c1cc2ccc(O)cc2oc1=NCc1ccccc1	Cycloheximide cs 16
COc1ccc(Br)cc1S(=O)(=O)N1CCCC1	Cycloheximide cs 30.0, Shiga toxin inh 53.6
CC1Cc2nc(SCC(=O)NCc3ccco3)n(Cc3ccccc3)c(=O)c2S1 (stereo unspecified)	Shiga toxin inh 35.9
COc1ccc2c(c1)OC(=O)CC2c1ccc2c(c1)OCO2 (stereo unspecified)	none (no result: NS1 function inh, LmPK inh)
CC1CCN(CC(=O)N2c3ccccc3Sc3cc4ccccc4cc32)CC1	none (no result: Cycloheximide cs, Giardia FBPA inh, Shiga toxin inh, LmPK inh)
Cc1ccc(/C=C2/NC(=O)N(c3ccccc3)C2=O)o1	Cycloheximide cs 32, Shiga toxin inh 90
CC(C)NC(=O)c1onc(CSc2nc3ccccc3[nH]2)c1C(=O)NC(C)C	none
Cc1ccccc1C(=O)Nn1cnc2ccccc2c1=O	Cycloheximide cs 32.7, Shiga toxin inh 49.6 (no result: NS1 function inh)
CN(C)CCCSc1nc2ccccc2[nH]1	none (no result: Cycloheximide cs, Giardia FBPA inh, Shiga toxin inh, LmPK inh)

Source: PubChem BioAssay
